Measured values: PubChem BioAssay (NCI)
Where “and” joins values, the source holds several entries; their conditions need not be identical. Equal entries are not always repeated. Compounds without any hit were thinned out: in the full panel of roughly 79,000, 15% have a hit. A number with no mark means an inactive call. Calls of active or inactive are those of the source. Rule as the data show it: active = growth inhibition above about 70%; inactive = the rest.

Tests used:
[1] = NCI Yeast Anticancer Drug Screen. Data for the rad50 strain (AID 155);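 also: 0% = growth of vehicle-only cultures of the same strain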; conditions: S. cerevisiae rad50 strain growth inhibition; at 50.0 µM; hits give high values
Procedure, shortened: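 Vehicle-treated cultures provide the reference for the growth inhibition reported for compound-exposed, repair-deficient yeast.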

[2] = NCI Yeast Anticancer Drug Screen. Data for the mec2-1 strain (AID 157); conditions: S. cerevisiae mec2-1 strain, at 50.0 µM, hits give high values
Procedure, shortened: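 Test agents were screened against the mec2-1 yeast strain, with defined DNA repair or cell cycle alteration. Growth was scored as inhibition against vehicle-only controls.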

[3] = NCI Yeast Anticancer Drug Screen. Data for the sgs1 mgt1 strain (AID 161);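 also: 0% = growth of cultures given vehicle only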; conditions: S. cerevisiae sgs1 mgt1 strain, at 50.0 µM, hits give high values
Procedure, shortened: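 Mutant yeast exposed to compound; growth scored against vehicle-only wells.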

[4] = NCI Yeast Anticancer Drug Screen. Data for the cln2 rad14 strain (AID 165);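 also: 0% = growth equal to vehicle treated cultures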; conditions: S. cerevisiae cln2 rad14 strain, at 50.0 µM, hits give high values
Procedure, shortened: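 Growth of compound-exposed yeast (cln2 rad14 genotype) measured and expressed as inhibition relative to vehicle.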

[5] = NCI Yeast Anticancer Drug Screen. Data for the bub3 strain (AID 167); conditions: S. cerevisiae bub3 mutant strain, at 50.0 µM, hits give high values
Procedure, shortened: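 Mutant yeast screening strain plus compound; vehicle-treated cultures serve as the 0% inhibition reference.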

[6] = NCI Yeast Anticancer Drug Screen. Data for the mlh1 rad18 strain (AID 175); conditions: S. cerevisiae mlh1 rad18 strain growth inhibition; at 50.0 µM; hits give high values
Procedure, shortened: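 In this whole-cell yeast screen, a strain with altered DNA damage repair is challenged with compound, and its growth is measured against matched vehicle-treated controls.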

Row | Compound | growth inhibition [1] | growth inhibition [2] | growth inhibition [3] | growth inhibition [4] | growth inhibition [5] | growth inhibition [6]
1 | CCOP(=O)(N=S=O)OCC | 5.75% | -13.5% | -4.05% | -28.2% | 7.95% | -2.2%
2 | Cc1cc2n[se]nc2cc1C | 18.3% | -9.15% | 20.6% | 6.3% | -6.65% | 21.7%
3 | COc1cccc(C=C2C(=O)NC(=S)NC2=O)c1O | -8.95% | -12.6% | -4.35% | 15.7% | -2.25% | 26.6%
4 | O=P(CCl)(Oc1ccc(Cl)cc1)Oc1ccc(Cl)cc1 | 20.6% | 16.1% | 6% | -19.4% | 7.5% | -10.2%
5 | [C-]#[O+].[C-]#[O+].[C-]#[O+].[C-]#[O+].[Cr].c1ccc([PH+](c2ccccc2)c2ccccc2)cc1.c1ccc([PH+](c2ccccc2)c2ccccc2)cc1 | -4.4% | 8.05% | -8.95% | -3.35% | -5.4% | -1.55%
6 | O=CC=O | 33.1% | 17.6% | 24.4% | 21.6% | 33.9% | 28.4%
7 | CC(=O)OC1CCC2C3CCC4CC5(CCC4(C)C3CCC12C)CO5 (stereo not given) | -2.45% | -10.7% | -26.2% | 1.2% | 1.75% | 1.2%
8 | CC1C(c2ccccc2)OCCN1C (stereo not given) | -26.4% | -12.9% | -23.7% | -7.5% | -16.4% | -32.2%
9 | C1CN2CN3CCN(CN1C3)C2 | 13.1% | 12.2% | 20.9% | 33.2% | 10.2% | 13.8%
10 | O=C1SCCC1CO (stereo not given) | -8.65% | 3.9% | -6.8% | -3.15% | -2.3% | -8.45%
11 | CC[As](=O)(O)c1ccc(I)cc1 | 3.6% | -8.4% | -1.95% | -11.8% | 12.8% | 5.95%
12 | O=[N+]([O-])c1ccc([As](=O)(O)c2cccc([N+](=O)[O-])c2)cc1 | 0.8% | 1.3% | 0.65% | -28.9% | 38.9% | 7.4%
13 | CC(=O)C(C(C)=O)C(=O)c1ccc([N+](=O)[O-])cc1.[Cr] | -23.5% | 9.5% | 6.3% | -55.5% | 28.5% | 23.2%
14 | C[C@@]1(CCCCCCCCCCc2ccccc2)C[C@@]2(C)OC(=O)C[C@H]2OO1 | -15.1% | -6.05% | -20.2% | -39% | -80.7% | -25.6%
15 | C1CC[N-]CC1.CC(=N\O)/C(C)=N/O.CC(=N\O)/C(C)=N/O.C[C-]=O.[Co+2] | -3.6% | 18.4% | 10.3% | 23.6% | 19% | 14.4%
16 | COC(=O)c1nc(-c2ccc3c(n2)C(=O)C(N)=C(OC)C3=O)c(N)c(-c2ccc(OC)c(OC)c2O)c1C | 58% | 7.25% | 36.1% | 26.2% | 23.2% | 47.5%
17 | CC(C)C(=O)[O-].CC(C)C(=O)[O-].N.N.N.N.[Co+3].[O-][Cl+3]([O-])([O-])[O-] | -17.1% and -29.1% | 4% and 16.6% | -54% and -56.5% | 9.9% and 23.4% | -6.75% and -12.6% | -11.2% and -8.35%
18 | c1ccc2cc(C3NCCc4[nH]cnc43)ccc2c1 (stereo not given) | 4.65% | -7.6% | -6.7% | 2.85% | -7.7% | 29.8%
19 | CC(=O)c1ccc(-c2ccccc2)cc1 | -5.3% | 2.6% | 8.45% | 11.9% | 3.6% | 18.1%
20 | COC(=O)C1C(c2ccc(-c3ccccc3)cc2)N1C1CCCCC1 (stereo not given) | 7.7% | 19.8% | 2.9% | -2.05% | -4% | 1.85%

Row | Compound | growth inhibition [1] | growth inhibition [2] | growth inhibition [3] | growth inhibition [4] | growth inhibition [5] | growth inhibition [6]
21 | O=[N+]([O-])c1ccc(OCc2ccc(COc3ccc(S(=O)(=O)F)cc3)cc2)c(Cl)c1 | -0.6% | -8.15% | -2.3% | -6.35% | -7.6% | -7.5%
22 | CNC(C)Cc1ccccc1OC (stereo not given) (tested in a mixture with another compound) | -14.8% | 1.9% | 4.15% | -35.9% | 9.55% | -7.7%
23 | CCOc1ccc2c(N/N=C/c3ccc(N(CCCl)CCCl)cc3)cc(C)nc2c1 | 96.3% (active) | 97.6% (active) | 97.3% (active) | 97.8% (active) | 95.7% (active) | 96.3% (active)
24 | CC([NH-])C[NH-].[Na+].[O]=[Co][O-] (stereo not given) | 8.4% | 11.9% | 24.5% | -21.6% | -0.25% | 10.3%
25 | CCCN(CCC)C(=O)CCl | -4.55% | 5.2% | 5.85% | 3.3% | -4.55% | 9.4%
26 | COC(=O)C1=C(C)N2CCCOC2(C)C(C(=O)OC)C1c1cccc(Cl)c1 (stereo not given) | 61.4% | 16.6% | 40.5% | 29.1% | 44.4% | 61.5%
27 | NC(CCl)=NC1CN2CCC1CC2 (stereo not given) | -22.5% | -20.4% | -13.2% | 5.9% | -32.1% | -7.15%
28 | NC1CC2CCCCC2CC1c1ccccc1 (stereo not given) | 14.8% | 19.4% | 18.5% | 11.9% | -5.85% | 18.1%
29 | CNC(=O)C(CC(C)[N+](C)(C)C)(c1ccccc1)c1ccccc1 (stereo not given) | 14.2% | 8.4% | 14.5% | 17.9% | 4.85% | 11.4%
30 | O=C(O)CN(CCN(CC(=O)O)CC(=O)O)CC(=O)O.[Cl][Pd][Cl] | 41.7% | 51.5% | 48.2% | 21.7% | 44.6% | 62%
31 | NC(=O)C(Cl)(Cl)CCl | 14.7% | -34.5% | -12.4% | 1.5% | -2.5% | 6.65%
32 | CCOC(OC1=C(C#N)CCCC1)C(CC)[Se]c1ccccc1 (stereo not given) | 62.6% | 21.3% | 50.8% | 52% | 44.1% | 57.8%
33 | COC1CC(OC2C(C)OC(OC3C(C)OC(OC4C(C)OC(O[C@H]5CC[C@@]6(C)C(=CC[C@]7(O)[C@@H]6C[C@@H](OC(C)=O)[C@@]6(C)[C@]7(O)CC[C@@]6(O)C(C)=O)C5)CC4OC)CC3OC)CC2OC)OC(C)C1O (stereo not given in full) | -7.85% | -7.45% | -9.55% | -3.7% | -12.7% | -47.1%
34 | O=C(CCN1CC2CCC(CC2)C1)c1cccs1 | -15.8% | -21.9% | -16.4% | -13.9% | -45.8% | -28.8%
35 | CN1CN(c2ccccc2)C2(CCN(CC(C)(c3ccc(F)cc3)C3OCCCO3)CC2)C1=O (stereo not given) | -22.9% | -18.9% | -21.9% | -5.3% | -27.1% | 8.95%
36 | O=[N+]([O-])c1cc(-c2ccc([As](=O)(O)O)cc2)ccc1[As](=O)(O)O | 2.5% | 4.4% | -40% | 9.5% | -22% | -4.15%
37 | O=S1(=O)c2ccccc2-c2ccccc21 | -5% | -7.95% | -13.8% | -3.5% | -11.6% | 5.65%
38 | OC(c1ccccc1)C(NC1CCCCC1)c1ccccc1 (stereo not given) | -4.5% | -18.6% | -0.75% | -24.2% | -6.3% | -56%
39 | CCC[CH2][Sn]([CH2]CCC)([CH2]CCC)[CH2]CC(=O)OC | 99.5% (active) | 99.4% (active) | 99.5% (active) | 99.3% (active) | 99% (active) | 99.5% (active)
40 | N#Cc1ccncc1 | 22.3% | -24.1% | 23.9% | -3.75% | 7.35% | 16%
